This is an account of results in PubChem BioAssay AID1508602 (The Scripps Research Institute Molecular Screening Center, 2020).

Where “and” joins values, the source holds several entries; their conditions need not be identical. Equal values may be shown once. The campaign covered roughly 650,000 compounds. About 6,800 (1%) were called active. No stated cut-off is given here; in the data, active means activation above about 4.9%; inactive means the rest. What follows is part of a selection rich in actives, with near analogues and random picks from the rest. A structure can be active in one record and inactive in another.

This experiment deals with G-protein coupled receptor 151 (Homo sapiens) (UniProt Q8TDV0). Briefly: activates the human receptor GPR151, primary screen, cell-based, PathHunter beta-arrestin, luminescence (AID 1508602).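 Further: 0% = median of compound wells and 100% = cells with positive control.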 As to conditions: PathHunter beta-arrestin GPR151 cells, at 11.2 µM, stronger effect = higher value.
Chain of G-protein coupled receptor 151 (Homo sapiens) (Q8TDV0 whole entry, looked up): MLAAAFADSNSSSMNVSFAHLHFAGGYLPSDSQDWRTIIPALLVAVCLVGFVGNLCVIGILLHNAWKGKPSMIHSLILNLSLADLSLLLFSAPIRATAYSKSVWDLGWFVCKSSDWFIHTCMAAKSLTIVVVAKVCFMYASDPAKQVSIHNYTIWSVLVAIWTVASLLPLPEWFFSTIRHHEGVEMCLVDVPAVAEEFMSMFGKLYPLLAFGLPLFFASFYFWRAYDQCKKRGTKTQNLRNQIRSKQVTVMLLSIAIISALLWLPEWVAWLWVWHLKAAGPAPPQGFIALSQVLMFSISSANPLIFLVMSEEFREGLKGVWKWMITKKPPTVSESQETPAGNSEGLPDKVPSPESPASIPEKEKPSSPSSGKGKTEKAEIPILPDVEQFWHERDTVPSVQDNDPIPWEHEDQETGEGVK
With `O=C1N[C@@H](Cc2ccc(Cl)cc2)C(=O)N2C[C@@H](NCc3nc(-c4ccc(F)cc4)cs3)C[C@@H]12`, the activation was -2.22% (inactive).

Take `CCOC(=O)C1=CN(C)C=C(C(=O)OCC)C1c1ccc(OC)c(Br)c1`: the activation is -0.344% (inactive). To `Cc1ccc(CNC(=O)CSc2nc3ccccc3c(=O)n2CC2CCC(C(=O)NCc3ccco3)CC2)cc1` (stereo not given) belongs -0.182% (inactive). `CC1=NN(c2cccc(Cl)c2)C(=O)/C1=C\c1ccc(F)cc1`: the activation is -0.302% (inactive). Consider `CC1CCCC(NCc2c(C(=O)O)n(Cc3ccc(Cl)cc3)c3ccccc23)C1C` (stereo not given), for which the activation was 7.5% (active). For `Nc1ccc(C(=O)Nc2nc3ccc(C(=O)N4CCCCC4)cc3s2)cc1`, the activation is -0.249% (inactive).

Consider `CNC(=O)Cn1ncc2c3ccccc3n(Cc3ccccc3)c2c1=O`, for which the activation is 0.452% (inactive). Regarding `FC(F)(F)c1cccc(CNc2ncnc3nc(N4CCOCC4)[nH]c23)c1`, the activation is 1.38% (inactive).

Turning to `CN(CC(=O)Nc1cccc(F)c1)C(=O)C1CCCCC1`, the activation is -0.0765% (inactive). On to `Cc1ccc(OCCN2CCNCC2)cc1C`, for which the activation is -1.28% (inactive). Take `CC12CCC(C(=O)Nc3c(Cl)cccc3Cl)(CC1=O)C2(C)C` (stereo not given): the activation was -0.214% (inactive). In the case of `C/C(=N\NC(=O)CCC(=O)N/N=C(\C)c1ccc(Cl)cc1)c1ccc(Cl)cc1`, the activation is 0.378% (inactive). As for `COc1ccc(C2(C)NC(=O)N(CC(=O)Nc3ccc4ccccc4c3)C2=O)cc1` (stereo not given), the activation was 5.16% (active). As to `O=C1NC(=O)C(=Cc2cc([N+](=O)[O-])cc(Br)c2O)C(=O)N1`, the activation was 0.835% (inactive). For `Cc1cccc(-n2nc3c(c2NC(=O)C2CCCC2)CS(=O)(=O)C3)c1C`, the activation is -1.12% (inactive).

Regarding `COc1ccc(C2(C(=O)Nc3ccc(C(=O)NCc4ccccc4)cc3)CCOCC2)cc1`, the activation was 0.34% (inactive). For the compound `CCCn1ncc(CN2CCN(C3CCN(C(C)C)CC3)C(CCO)C2)c1C` (stereo not given), the activation is 1.43% (inactive). Take `CCn1c(SCC(=O)Nc2ccccc2Cl)nnc1-c1ccccc1N`: the activation is 0.603% (inactive). The figure for `CCc1ccc(-c2ccc(C3CCC(CC)CC3)cc2)nc1` (stereo not given) is 10.7% (active); for `CC(C)(C)S(=O)(=O)Nc1nccnc1-c1ccc2c(c1)OCO2` it is -0.466% (inactive). Regarding `COc1ccc(CCNc2cc(C)nc(NCc3ccc4c(c3)OCO4)n2)cc1`, the activation was -0.591% (inactive).

For the compound `Cc1ccc(-c2noc(CNC(=O)c3cccc4ccccc34)n2)cc1`, the activation was 1.49% (inactive). Take `COc1cc(NC(=O)c2sc3ncnc(N4CCCCC4)c3c2C)cc(OC)c1OC`: the activation was 5.99% (active). Turning to `CCOc1ccc(/C=C2N=C(/C=C/c3cccc(Cl)c3Cl)OC\2=O)cc1`, the activation is 6.64% (active).

For `O=C(CC1=CCCCC1)NCC1Cc2cc(F)cc(-c3cncnc3)c2O1` (stereo not given), the activation is -1.03% (inactive). With `COc1ccc(N2C(=O)CN(C(=O)c3cc(C(F)(F)F)[nH]n3)CC23CCCC3)cc1`, the activation is -0.225% (inactive). As for `COc1cc(/C=C/C(=O)O)ccc1OCc1ccccc1F`, the activation is -0.0946% (inactive). On to `CCN(CC)C1CCN(C(=O)c2cc(COc3ccc4ncccc4c3)on2)C1` (stereo not given), for which the activation is 5.71% (active).

For `CCOc1ccc(NC(=O)N(CC(C)C)CC(C)C)cc1`, the activation was -1.58% (inactive).

As to `CCN(CC)S(=O)(=O)c1ccc(NC(=O)c2ccc(F)cc2)cc1`, the activation was -0.476% (inactive). For `CCOc1ccc(NC(=O)COc2cccc(C)c2C)cc1`, the activation was 5.81% (active). To `COc1ccc(C2(NC(=O)CCn3cnc4sc(C)c(C)c4c3=O)CCCCC2)cc1` belongs 4.94% (active).

Regarding `O=C1CSC2=NCN(c3ccc(I)cc3)CN12`, the activation was 0.445% (inactive).

As to `Cc1ccc(C(=O)NCC(=O)OCC(=O)N(C(C)C)C(C)C)cc1C`, the activation is -0.906% (inactive). For `COCCN1C(=O)CC(CC(=O)N2CCN(C)C[C@@H]2C(C)C)(c2cccc(OC)c2)C1=O` (stereo not given in full), the activation is 1.08% (inactive). With `CCNc1nc(NC(C)C)nc(OCCOC(=O)c2ccccc2)n1`, the activation is 1.89% (inactive). As for `CC1(c2ccccc2NC(=O)c2ccc([N+](=O)[O-])cc2)CC1`, the activation was 6.15% (active).

Consider `CCOC(=O)C1=C(C)OC(N)=C(C#N)C1c1ccc2c(c1)OCO2` (stereo not given), for which the activation is 0.198% (inactive). Consider `Cc1ccc(S(=O)(=O)N2CC3CC3C2C(=O)Nc2ccc(F)cc2)cc1` (stereo not given), for which the activation is 0.0458% (inactive). Consider `CCCNC(=O)c1ccc(Cl)cc1[N+](=O)[O-]`, for which the activation was 1.13% (inactive).

`O=C1c2ccccc2C(=O)N1CNc1ccc(Cc2ccncc2)cc1`: the activation was -0.716% (inactive).

Regarding `Cc1ccc(S(=O)(=O)Cn2nnnc2CN2CCN(c3ccccc3F)CC2)cc1`, the activation was 8.05% (active).

`O=C(c1ccc(N2CCC(NCc3cccc(F)c3F)CC2)cc1)N1CCCC(CO)C1` (stereo not given): the activation is 0.257% (inactive).

Regarding `O=C1N(CC2CCCCC2)CCN1c1ccc(C(F)(F)F)cn1`, the activation was -0.812% (inactive). As to `CCCN1C(=O)c2ccc(C(=O)Nc3ccc(C(C)=O)cc3)cc2C1=O`, the activation is 6.33% (active). As for `CN(C)C(=O)c1cc(-c2cn[nH]c2)ccc1NC(=O)OCc1ccccc1`, the activation was 0.0349% (inactive). For the compound `O=C1CCC(CCC(=O)N2CCCC2)(Cc2cccc3ccccc23)N1` (stereo not given), the activation was 0.278% (inactive). The figure for `Cn1ccnc1SCc1cc(=O)c(OC(=O)c2c(F)cccc2F)co1` is 3.4% (inactive).

In the case of `Cc1cc(C)c(/C=C2\C(=O)Nc3ccccc32)[nH]1`, the activation was -2.18% (inactive) and 5.18% (active).

Regarding `CC(C)NC(=O)/C=C/c1ccccc1Cl`, the activation was 5.07% (active).

Turning to `Cc1cccc(NC(=O)CN2C(=O)S/C(=C\c3ccc(Br)s3)C2=O)c1`, the activation was 1.12% (inactive). With `COC(=O)CN(C)C(=O)CC1C(=O)NCCN1Cc1ccc(OC)c(OC)c1` (stereo not given), the activation is -0.568% (inactive). On to `COc1ccc(COC(=O)NNC(=O)c2cccc(Cl)c2)cc1`, for which the activation was 6.17% (active). Regarding `O=C(O)c1cc([N+](=O)[O-])c(NCc2ccccc2)c([N+](=O)[O-])c1`, the activation is 0.643% (inactive). For the compound `CCCc1cc(=O)[nH]c(SCC(=O)Nc2ccc(C(N)=O)cc2)n1`, the activation is -0.889% (inactive).

As to `Cc1cncc2cccc(N3CCN(C(=O)C(N)c4ccc(Br)cc4)CC3)c12` (stereo not given), the activation is 1.97% (inactive). With `CC(C)C[C@@H]1NC(=O)[C@@H]2C[C@H](NCc3cn(C)nc3-c3ccccc3)CN2C1=O`, the activation is 2.5% (inactive).

As to `Cc1cc(Oc2ncnc(N)c2[N+](=O)[O-])cc(C(C)C)c1`, the activation was 1.22% (inactive). To `CCOC(=O)c1c(-c2ccc(OC)cc2)oc2ccc(OC(=O)c3ccccc3OC)cc12` belongs -0.167% (inactive).

Turning to `O=C1N[C@@H](COCc2ccccc2)C(=O)N2C[C@@H](NCc3ccsc3)C[C@@H]12`, the activation was 1.22% (inactive).

In the case of `COc1cc(C(=O)NCCC(=O)NCC2COc3ccccc3O2)cc(OC)c1OC` (stereo not given), the activation is -0.141% (inactive). Consider `COC(=O)[C@@H]1CC[C@H](C)[C@@H](c2ccc(C)cc2)N1C(=O)c1ccc(/C=N/O[C@H](C)c2cn([C@@H]3COC[C@H]3O)nn2)cc1`, for which the activation is 7.09% (active). As for `C=CCOc1ccc(/C=C2\C(=O)N(c3ccc([N+](=O)[O-])cc3)N=C2c2ccccc2)cc1`, the activation was -2.33% (inactive).

In the case of `CCOc1ccc(S(=O)(=O)N2CCN(c3ncccn3)CC2)c2cccnc12`, the activation was 3.78% (inactive).

As to `CCn1cc(CNC(=S)Nc2cc(OC)ccc2OC)cn1`, the activation was -1.23% (inactive). As for `Cc1ccc(CNC(=O)CN2C(=O)C3C4C=CC(C4)C3C2=O)o1` (stereo not given), the activation was 0.668% (inactive).

As for `Cc1cccc(C)c1-n1c(=S)sc2c(=O)n(-c3cccc(Cl)c3)c(SCc3cccc([N+](=O)[O-])c3)nc21`, the activation was -0.958% (inactive). To `O=C(CCc1nc2ccccc2[nH]1)N1CCC2(CC1)OCc1cc(Cl)ccc1O2` belongs -0.0529% (inactive); to `COc1ccc(CCNc2cc(C)nc(Nc3cccc(N(C)C)c3)n2)cc1`, 8.12% (active); to `Cc1ccc(-c2cnn3ccc(NCc4cccnc4)nc23)cc1C`, -1.12% (inactive). With `Cc1ccc(OCCN2CCNCC2)c(Cl)c1`, the activation was 0.0124% (inactive). On to `O=C1OC(c2ccc(Br)cc2)=N/C1=C\c1cc(Br)cs1`, for which the activation is -0.409% (inactive). Regarding `CCN(CC)C(=O)C1CCCN(c2cc(NCCN(C(C)C)C(C)C)nc(N)n2)C1` (stereo not given), the activation was 4.23% (inactive). In the case of `CCOc1ccccc1/C=C1/NC(=S)NC1=O`, the activation was 0.436% (inactive).

Turning to `CC(=O)c1c(C)[nH]c(C(=O)Nc2cc(S(=O)(=O)N(C)C)ccc2C)c1C`, the activation is 0.871% (inactive). For `COc1ccc(NC(=O)Cn2c(-c3ccc(OC)cc3)cn(-c3ccc(C)cc3)c2=O)cc1`, the activation was 7.86% (active).

As to `O=S(=O)(NCC(c1cccnc1)N1CCN(c2ccccc2)CC1)c1ccc(F)cc1` (stereo not given), the activation was -1.39% (inactive). The figure for `CCN(CC)CCNS(=O)(=O)c1ccc(Br)c(C)c1` is 0.131% (inactive); for `Cc1c(C)c2ccc(O)c(I)c2oc1=O` it is 0.449% (inactive). With `CCNc1nc(NC(C)C)nc(OCCOC(C)=O)n1`, the activation was 5.11% (active). With `NC(=O)Cn1c(=O)n(CCCCC(=O)NCCc2ccccc2)c(=O)c2ccccc21`, the activation was -0.245% (inactive). With `O=C(Cn1c(=O)n(Cc2cccs2)c(=O)c2cccnc21)Nc1ccc(F)cc1`, the activation is 5.75% (active). For `CCOc1ccccc1CNCC(C)O` (stereo not given), the activation was -1.22% (inactive). As for `c1ccc(-c2ccccc2OCCNCCN2CCOCC2)cc1`, the activation was -0.471% (inactive). Consider `CCOc1ccc(-n2c(C)nc3cc(C(=O)NCC(OCC)OCC)ccc32)cc1`, for which the activation is -0.917% (inactive).

`Nc1cccc(N=Cc2c(O)[nH]c(=S)[nH]c2=O)c1`: the activation was -0.879% (inactive).

For `CCOC(=O)C1=C(N)OC2=C(C(=O)CC(C)(C)C2)C1c1cc(OC)ccc1F` (stereo not given), the activation was -1.02% (inactive). For the compound `O=S(=O)(c1ccc(F)cc1)N1CCN(C(=S)NC2CCCC2)CC1`, the activation is -1.65% (inactive). `COc1cccc(NC(=O)c2cc([N+](=O)[O-])ccc2NC(=O)CNCc2cccnc2)c1`: the activation is -1.03% (inactive). Take `CCCOc1ccc(-c2ccc(-c3noc(-c4ccc(OCC)cc4)n3)cc2)cc1`: the activation was -1.32% (inactive).
